Assay results: PubChem BioAssay AID1259240 (Keith Lab, Institute of Cancer Science, University of …, 2017)
A number with no mark means an inactive call. The source made the active and inactive calls. Rule as the data show it: active = fold change mostly below about -2 (no sharp cut-off); inactive = mostly above about -1.8.

Experiment: TERT promoter activity modulators, primary screen, cell-based, luciferase reporter, human (AID 1259240)
Conditions: A2780 TERT promoter luciferase reporter, 16 h; at 20 µM, fold versus average of vehicle-only wells

SMILES	fold change	outcome
CC(=O)c1cccc(NC(=O)Nc2ccc3snnc3c2)c1	-1.05	
CCCCN(CC)CCNS(=O)(=O)c1cccc2cccnc12	-1.21	
O=C(NCC1(c2ccccc2)CCCC1)c1ccc2c(=O)n3c(nc2c1)CCCCC3	-1.33	
COc1cccc(C(=O)Cn2c(=O)n(C3CCCC3)c(=O)c3cc(OC)c(OC)cc32)c1	-1.38	
Cc1ccc2c(c1)c(-c1ccccc1)nc1nncn12	1.67	
CCS(=O)(=O)Nc1ccc(C2=NN(S(=O)(=O)c3ccc(F)cc3)C(c3cccs3)C2)cc1 (centres undefined)	1.07	
O=C(CSc1ncnc2ccccc12)NC1CCCCC1	1.03	
CC1CCN(S(=O)(=O)c2ccc3c(c2)N(CC(=O)N2CCOCC2)C(=O)CO3)CC1	1.44	
Fc1ccc(CNc2nnc(Cc3ccncc3)c3ccccc23)cc1	-1.53	
COc1ccccc1CNc1nc2ccccc2n2nnnc12	-3.71 (active)	
CC(C)CCSc1nc(-c2ccc([N+](=O)[O-])cc2)nc2c1c(=O)n(C)c(=O)n2C	1.2	
CCOC(=O)C1CCCN(c2c(OCC)c(=O)c2=O)C1 (centres undefined)	1.23	
CCS(=O)(=O)Nc1ccc(C2=NN(S(C)(=O)=O)C(c3ccco3)C2)cc1 (centres undefined)	-1.18	
O=C(NC1CCCCC1)c1cccc(NC2=NC3CS(=O)(=O)CC3S2)c1 (centres undefined)	-1.15	
CCn1c(SCC(=O)Nc2nnc(C)s2)nnc1-c1c[nH]c2ccccc12		inactive
CC(C)C(NC(=O)CN1C(=O)c2ccccc2S1(=O)=O)C(C)C	-2.34 (active)	
CCOC(=O)Cn1c(=O)oc2cc(S(=O)(=O)NCc3ccccn3)ccc21	1.36	
COc1cc(-c2nc3s/c(=C\c4cccs4)c(=O)n3n2)cc(OC)c1OC	1.19	
Cc1cc(/C=C2/SC(=S)N(CC(=O)O)C2=O)c(C)n1-c1ccncc1	-3.58 (active)	
O=C(CSc1nc(-c2ccco2)cc(C(F)(F)F)n1)N1CCSCC1	-1.96	

SMILES	fold change	outcome
COCC(=O)N1N=C(c2ccc(NS(C)(=O)=O)cc2)CC1c1ccco1 (centres undefined)	1.02	
Nc1cc(-c2ccccc2)nn1S(=O)(=O)c1cccc([N+](=O)[O-])c1	1.1	
COc1ccc(-n2c(-c3ccco3)nc3c(cnn3-c3ccc(Cl)cc3)c2=O)cc1	-1.39	
Cc1nc2cc(-c3ccc(Cl)cc3)nn2c(C)c1CCC(=O)O	-16.5 (active)	
O=C(CSc1nc2sc3c(c2c(=O)[nH]1)CCCC3)N1CCOCC1	-4.39 (active)	
Cc1nc(SCC(=O)Nc2ccc([N+](=O)[O-])cc2)c2c(=O)n(C)c(=O)n(C)c2n1	-1.11	
CCOC(=O)Cn1c(=O)oc2cc(S(=O)(=O)NCCC(C)C)ccc21	-1	
Cc1ccccc1Nc1c(-c2ccccc2O)nc2cnccn12		active
CN1C(=O)/C(=C/c2cn(CC(N)=O)c3ccccc23)c2ccccc21	1.5	
CCOc1cc(C2NC(=O)c3n[nH]c(C)c32)ccc1O (centres undefined)	1.27	
CCOC(=O)CSc1n[nH]c(N)n1	-1.02	
C=CCOc1ccc(/C(O)=C2/C(=O)C(=O)N(CC3CCCO3)C23C(=O)N(C)c2ccccc23)cc1 (centres undefined)	-1.41	
NC(=O)c1c(NC(=O)CN2C(=O)c3ccccc3S2(=O)=O)sc2c1CCCC2	1.23	
CCOC(=O)C1CCCN(c2c(NCC3COc4ccccc4O3)c(=O)c2=O)C1 (centres undefined)	1.35	
CCN(CC)c1ccc2cc(C(=O)O)c(=O)oc2c1	1.12	
CC(=O)N(C1=C(N(C)C)C(=O)c2ccccc2C1=O)c1cc(C)cc(C)c1	-1.54	
O=C(Cn1c(=O)n(CC(=O)NC2CCCC2)c(=O)c2ccccc21)Nc1cccc(F)c1	1.16	
CC(C)(C)NC(=O)CSc1nc(-c2ccc(F)cc2)cc(C(F)(F)F)n1	-1.59	
CCOP(=O)(OCC)C(Nc1ccccn1)c1ccc(F)cc1 (centres undefined)	-1.13	
